From the supplement of paper PMC10849652
The full data set covers some 7,900 targets. This sample favours those with a hit. About 0.6% of all pairs of compound and target were hits. A number with no mark means an inactive call.

Experiments:
Test in all cases: log2 fold change, soluble protein after heating vs DMSO (PISA); higher = thermal stabilisation; K562 cells, 10 uM, 30 min; active = over 0.2 and 3.5 SD of the protein, either way, in both replicates (recomputed)
bafetinib = compound: Cc1ccc(NC(=O)c2ccc(CN3CC[C@H](N(C)C)C3)c(C(F)(F)F)c2)cc1Nc1nccc(-c2cncnc2)n1 [bafetinib]
How it was run: (§1)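 K562 cells at 2×10^6 cells/mL were treated for 30 min with 10 μM compound, and aliquots were heated for 3 min over 48°C-58°C before pooling. Extraction used PBS with 0.5% NP-40 at 4°C, and soluble protein was the supernatant after 21,000xg for 90 min, measured by TMTpro 16plex LC-MS/MS with channel sums equalised. Thermal stability values, relative to control samples and from duplicates, are log2 fold changes.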

[1] = compound: Cc1cccc(CC(=O)N2CCc3c2ccc(-c2cn(C)c4ncnc(N)c24)c3F)n1
How it was run: as §1

nilotinib = compound: Cc1cn(-c2cc(NC(=O)c3ccc(C)c(Nc4nccc(-c5cccnc5)n4)c3)cc(C(F)(F)F)c2)cn1 [nilotinib]
How it was run: as §1

[2] = compound: Cc1nc(Nc2n[nH]c3c2CN(C(=O)N[C@H](CN(C)C)c2ccccc2)C3(C)C)c2sccc2n1
How it was run: as §1

dasatinib = compound: Cc1nc(Nc2ncc(C(=O)Nc3c(C)cccc3Cl)s2)cc(N2CCN(CCO)CC2)n1 [dasatinib]
How it was run: as §1

[3] = compound: Cc1ncc(-c2ccnc(Nc3ccc(S(C)(=O)=O)cc3)n2)n1C(C)C
How it was run: as §1

[4] = compound: Cn1cc(-c2ccc3c(c2)CCN3C(=O)Cc2cccc(C(F)(F)F)c2)c2c(N)ncnc21
How it was run: as §1

[5] = compound: Cn1cc(-c2ccc3nnc(C(F)(F)c4ccc5ncccc5c4)n3n2)cn1
How it was run: as §1

tipifarnib = compound: Cn1cncc1[C@@](N)(c1ccc(Cl)cc1)c1ccc2c(c1)c(-c1cccc(Cl)c1)cc(=O)n2C [tipifarnib]
How it was run: as §1

mubritinib = compound: FC(F)(F)c1ccc(/C=C/c2nc(COc3ccc(CCCCn4ccnn4)cc3)co2)cc1 [mubritinib]
How it was run: as §1

[6] = compound: NC(=O)Nc1cc(-c2cccc(F)c2)sc1C(=O)N[C@H]1CCCNC1
How it was run: as §1

[7] = compound: NC(=O)c1cnc(N[C@@H]2CCCC[C@@H]2N)nc1Nc1cccc(-n2nccn2)c1
How it was run: as §1

[8] = compound: NC1(c2ccc(-c3nc4ccn5c(=O)[nH]nc5c4cc3-c3ccccc3)cc2)CCC1
How it was run: as §1

[9] = compound: NCC(=O)Nc1ccc(-n2nc(C(F)(F)F)cc2-c2ccc3c(ccc4ccccc43)c2)cc1
How it was run: as §1

entinostat = compound: Nc1ccccc1NC(=O)c1ccc(CNC(=O)OCc2cccnc2)cc1 [entinostat]
How it was run: as §1

vorinostat = compound: O=C(CCCCCCC(=O)Nc1ccccc1)NO [vorinostat]
How it was run: as §1

citarinostat = compound: O=C(CCCCCCNC(=O)c1cnc(N(c2ccccc2)c2ccccc2Cl)nc1)NO [citarinostat]
How it was run: as §1

silmitasertib = compound: O=C(O)c1ccc2c(c1)nc(Nc1cccc(Cl)c1)c1ccncc12 [silmitasertib]
How it was run: as §1

[10] = compound: O=C1NC(=O)C(c2cnc3ccccn23)=C1c1cn2c3c(cc(F)cc13)CN(C(=O)N1CCCCC1)CC2
How it was run: as §1

[11] = compound: c1cc(OCCN2CCCCC2)cc(-c2n[nH]c3ccc(-c4nnc[nH]4)cc23)c1
How it was run: as §1

UniProt Q16401, sequence (Q16401 whole entry, looked up): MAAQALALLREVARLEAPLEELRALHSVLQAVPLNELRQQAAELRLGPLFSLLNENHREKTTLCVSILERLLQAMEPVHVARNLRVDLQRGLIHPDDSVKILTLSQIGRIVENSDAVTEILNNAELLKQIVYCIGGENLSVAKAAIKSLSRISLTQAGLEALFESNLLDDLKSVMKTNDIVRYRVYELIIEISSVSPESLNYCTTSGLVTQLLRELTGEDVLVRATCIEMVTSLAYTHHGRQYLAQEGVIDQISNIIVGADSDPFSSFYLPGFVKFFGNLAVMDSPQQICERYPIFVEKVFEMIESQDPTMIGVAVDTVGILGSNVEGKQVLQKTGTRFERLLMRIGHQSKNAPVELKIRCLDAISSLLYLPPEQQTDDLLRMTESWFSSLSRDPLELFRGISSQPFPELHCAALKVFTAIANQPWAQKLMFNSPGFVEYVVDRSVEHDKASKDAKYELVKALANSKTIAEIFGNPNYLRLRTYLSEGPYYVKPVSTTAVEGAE
UniProt P06737, sequence (P06737 whole entry, looked up): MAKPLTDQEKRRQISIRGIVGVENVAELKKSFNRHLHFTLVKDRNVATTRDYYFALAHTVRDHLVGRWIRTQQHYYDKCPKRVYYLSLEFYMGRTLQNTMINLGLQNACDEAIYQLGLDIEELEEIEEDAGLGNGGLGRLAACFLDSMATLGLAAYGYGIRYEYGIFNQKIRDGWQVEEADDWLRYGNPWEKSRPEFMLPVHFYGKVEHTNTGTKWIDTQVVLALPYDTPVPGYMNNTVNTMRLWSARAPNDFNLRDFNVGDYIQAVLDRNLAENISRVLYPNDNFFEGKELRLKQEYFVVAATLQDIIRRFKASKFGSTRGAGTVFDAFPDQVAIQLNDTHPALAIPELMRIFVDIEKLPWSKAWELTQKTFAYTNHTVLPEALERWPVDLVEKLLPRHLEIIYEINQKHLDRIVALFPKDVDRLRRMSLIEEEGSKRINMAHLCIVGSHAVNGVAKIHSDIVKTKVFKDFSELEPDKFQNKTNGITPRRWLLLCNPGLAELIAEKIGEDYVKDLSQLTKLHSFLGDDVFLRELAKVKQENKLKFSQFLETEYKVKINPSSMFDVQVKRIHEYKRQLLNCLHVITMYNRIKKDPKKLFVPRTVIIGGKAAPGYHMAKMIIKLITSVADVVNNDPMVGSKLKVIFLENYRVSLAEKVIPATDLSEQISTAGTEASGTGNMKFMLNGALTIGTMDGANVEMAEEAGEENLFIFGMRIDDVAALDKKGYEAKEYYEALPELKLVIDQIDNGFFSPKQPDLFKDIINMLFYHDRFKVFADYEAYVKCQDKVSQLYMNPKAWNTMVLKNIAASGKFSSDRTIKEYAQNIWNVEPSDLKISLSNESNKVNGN
UniProt P62195, sequence (P62195 whole entry, looked up): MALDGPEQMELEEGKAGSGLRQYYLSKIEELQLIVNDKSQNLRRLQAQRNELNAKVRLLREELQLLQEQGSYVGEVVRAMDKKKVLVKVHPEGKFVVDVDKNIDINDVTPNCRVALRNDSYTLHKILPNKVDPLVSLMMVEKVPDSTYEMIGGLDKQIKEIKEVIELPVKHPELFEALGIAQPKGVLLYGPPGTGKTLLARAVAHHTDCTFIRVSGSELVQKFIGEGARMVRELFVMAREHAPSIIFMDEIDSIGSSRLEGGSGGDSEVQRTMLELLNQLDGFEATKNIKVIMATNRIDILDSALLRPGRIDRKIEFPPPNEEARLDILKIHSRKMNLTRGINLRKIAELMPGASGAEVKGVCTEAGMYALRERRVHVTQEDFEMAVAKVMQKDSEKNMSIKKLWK
UniProt O95394, sequence (O95394 whole entry, looked up): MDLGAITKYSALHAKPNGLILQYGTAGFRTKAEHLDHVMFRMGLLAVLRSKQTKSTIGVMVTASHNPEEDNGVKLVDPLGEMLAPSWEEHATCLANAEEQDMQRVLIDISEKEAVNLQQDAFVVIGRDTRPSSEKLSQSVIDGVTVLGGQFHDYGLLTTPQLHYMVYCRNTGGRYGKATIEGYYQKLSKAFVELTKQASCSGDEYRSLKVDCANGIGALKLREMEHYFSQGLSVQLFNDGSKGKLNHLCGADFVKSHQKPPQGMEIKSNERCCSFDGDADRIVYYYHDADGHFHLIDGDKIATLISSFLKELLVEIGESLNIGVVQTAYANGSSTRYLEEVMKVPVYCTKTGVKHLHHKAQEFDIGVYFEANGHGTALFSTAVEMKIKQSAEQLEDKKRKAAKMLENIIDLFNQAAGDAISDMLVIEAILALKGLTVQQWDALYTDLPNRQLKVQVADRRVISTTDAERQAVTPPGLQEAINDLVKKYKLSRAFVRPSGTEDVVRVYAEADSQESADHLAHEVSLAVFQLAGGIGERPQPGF
UniProt P31323, sequence (P31323 whole entry, looked up): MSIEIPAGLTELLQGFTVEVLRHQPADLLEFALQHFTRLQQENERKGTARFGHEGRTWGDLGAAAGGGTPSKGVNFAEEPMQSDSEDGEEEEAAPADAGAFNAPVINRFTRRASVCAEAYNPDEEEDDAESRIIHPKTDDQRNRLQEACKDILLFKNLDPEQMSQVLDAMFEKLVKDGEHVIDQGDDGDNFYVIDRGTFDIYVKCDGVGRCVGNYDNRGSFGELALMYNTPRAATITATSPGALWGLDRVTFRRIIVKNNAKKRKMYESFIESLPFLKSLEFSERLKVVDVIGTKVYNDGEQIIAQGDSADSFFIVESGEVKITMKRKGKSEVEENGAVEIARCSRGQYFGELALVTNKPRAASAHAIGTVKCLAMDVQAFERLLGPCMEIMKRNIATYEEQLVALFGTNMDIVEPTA
UniProt Q8TAP8, sequence (Q8TAP8 whole entry, looked up): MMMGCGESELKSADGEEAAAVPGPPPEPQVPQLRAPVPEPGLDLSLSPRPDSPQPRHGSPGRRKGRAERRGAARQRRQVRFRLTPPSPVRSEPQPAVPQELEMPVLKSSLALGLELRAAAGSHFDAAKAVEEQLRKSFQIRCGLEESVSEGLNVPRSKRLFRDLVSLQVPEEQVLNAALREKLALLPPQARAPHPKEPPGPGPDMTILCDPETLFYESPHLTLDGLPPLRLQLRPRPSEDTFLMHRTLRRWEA
UniProt O43164, sequence (O43164 whole entry, looked up): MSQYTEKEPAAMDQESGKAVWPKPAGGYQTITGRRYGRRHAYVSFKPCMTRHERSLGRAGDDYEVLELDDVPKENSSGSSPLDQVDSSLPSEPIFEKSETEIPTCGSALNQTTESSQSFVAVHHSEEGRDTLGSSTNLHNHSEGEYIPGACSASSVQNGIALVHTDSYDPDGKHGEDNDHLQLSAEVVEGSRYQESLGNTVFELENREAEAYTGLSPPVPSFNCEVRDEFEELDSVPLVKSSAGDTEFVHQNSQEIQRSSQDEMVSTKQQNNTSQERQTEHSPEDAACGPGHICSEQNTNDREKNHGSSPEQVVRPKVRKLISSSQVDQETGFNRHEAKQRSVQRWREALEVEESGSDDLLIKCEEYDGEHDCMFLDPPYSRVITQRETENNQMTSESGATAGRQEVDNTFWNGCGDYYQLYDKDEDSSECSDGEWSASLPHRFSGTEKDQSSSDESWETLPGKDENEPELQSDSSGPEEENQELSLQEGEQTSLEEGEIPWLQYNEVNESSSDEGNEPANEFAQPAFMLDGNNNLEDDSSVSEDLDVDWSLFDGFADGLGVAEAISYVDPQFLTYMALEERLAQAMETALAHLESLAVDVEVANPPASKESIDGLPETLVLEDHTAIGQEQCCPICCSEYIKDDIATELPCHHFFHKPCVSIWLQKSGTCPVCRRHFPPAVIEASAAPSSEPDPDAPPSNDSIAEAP
UniProt Q96PU8, sequence (Q96PU8 whole entry, looked up): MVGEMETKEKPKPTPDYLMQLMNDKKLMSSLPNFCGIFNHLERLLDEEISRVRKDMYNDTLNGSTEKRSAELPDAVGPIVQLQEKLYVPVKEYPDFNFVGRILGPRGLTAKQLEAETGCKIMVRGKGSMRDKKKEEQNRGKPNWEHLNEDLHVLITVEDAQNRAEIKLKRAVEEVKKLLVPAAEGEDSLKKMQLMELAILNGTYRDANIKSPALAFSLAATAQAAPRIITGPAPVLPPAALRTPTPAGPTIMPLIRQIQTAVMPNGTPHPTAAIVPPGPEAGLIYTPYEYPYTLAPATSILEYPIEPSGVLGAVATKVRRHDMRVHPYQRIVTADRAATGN
UniProt Q9Y478, sequence (Q9Y478 whole entry, looked up): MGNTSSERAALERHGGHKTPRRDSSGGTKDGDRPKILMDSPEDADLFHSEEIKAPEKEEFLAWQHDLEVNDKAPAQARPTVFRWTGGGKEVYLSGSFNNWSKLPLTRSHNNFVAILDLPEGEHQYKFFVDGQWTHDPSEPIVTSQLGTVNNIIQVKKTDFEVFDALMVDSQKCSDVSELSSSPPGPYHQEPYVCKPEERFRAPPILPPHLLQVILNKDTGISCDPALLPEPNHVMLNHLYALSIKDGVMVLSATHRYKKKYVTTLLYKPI

| Target | log2 fold change (bafetinib) | log2 fold change [1] | log2 fold change (nilotinib) | log2 fold change [2] | log2 fold change (dasatinib) | log2 fold change [3] | log2 fold change [4] | log2 fold change [5] | log2 fold change (tipifarnib) | log2 fold change (mubritinib) | log2 fold change [6] | log2 fold change [7] | log2 fold change [8] | log2 fold change [9] | log2 fold change (entinostat) | log2 fold change (vorinostat) | log2 fold change (citarinostat) | log2 fold change (silmitasertib) | log2 fold change [10] | log2 fold change [11] |
| --- | --- | --- | --- | --- | --- | --- | --- | --- | --- | --- | --- | --- | --- | --- | --- | --- | --- | --- | --- | --- |
| PRKCG (UniProt P05129) | -0.012 | 0.067 | 0.019 | -0.385 | 0.022 | 0.018 | 0.015 | -0.132 | -0.095 | 0.047 | -0.064 | -0.043 | -0.086 | 0.068 | 0.117 | 0.109 | 0.193 | 0.062 | -0.229 | 0.082 |
| RAB11FIP1 (UniProt Q6WKZ4) | -0.042 | 0.12 | 0.049 | -0.198 | -0.037 | -0.172 | 0.008 | 0 | 0.003 | 0.003 | 0.019 | -0.121 | -0.086 | -0.009 | 0.041 | 0.091 | 0.065 | 0.016 | 0 | -0.07 |
| POLR2M (UniProt P0CAP2) | -0.029 | -0.015 | -0.011 | 0.034 | 0.055 | 0.138 | -0.051 | -0.024 | 0.035 | -0.037 | -0.03 | 0.035 | -0.045 | -0.085 | -0.032 | -0.091 | -0.019 | 0.043 | 0.009 | -0.008 |
| PLEKHM2 (UniProt Q8IWE5) | -0.09 | -0.024 | -0.054 | -0.002 | -0.072 | -0.077 | 0.001 | -0.08 | -0.028 | 0.096 | 0.01 | -0.102 | -0.315 (active) | -0.107 | 0.024 | 0.072 | 0.109 | -0.058 | -0.009 | -0.125 |
| QKI (UniProt Q96PU8) | -0.001 | 0.058 | -0.015 | -0.105 | -0.029 | -0.093 | -0.007 | -0.036 | -0.015 | 0.003 | -0.057 | -0.137 | -0.086 | -0.084 | 0.006 | 0.06 | 0.026 | -0.012 | -0.071 | 0.064 |
| PRKAB1 (UniProt Q9Y478) | -0.154 | 0.006 | -0.119 | -0.162 | -0.037 | -0.007 | 0.04 | -0.026 | 0.008 | -0.104 | -0.015 | 0.186 | -0.015 | 0.035 | 0.056 | 0.063 | 0.089 | 0 | -0.036 | -0.067 |
| PSMD5 (UniProt Q16401) | -0.09 | 0.006 | -0.015 | -0.026 | -0.026 | 0.006 | 0.018 | 0.002 | -0.05 | 0.023 | -0.001 | 0.009 | -0.094 | -0.009 | 0.01 | 0.008 | 0.033 | 0.038 | -0.032 | -0.009 |
| PGM3 isoform 4 (UniProt O95394) | 0.056 | 0.153 | -0.022 | 0.021 | -0.145 | -0.003 | 0.106 | 0.02 | -0.079 | 0.293 (active) | -0.039 | -0.118 | -0.147 | -0.063 | 0.015 | 0.061 | 0.046 | -0.012 | -0.008 | -0.024 |
| PSMC5 (UniProt P62195) | 0.078 | 0.035 | -0.041 | 0.035 | 0.033 | -0.014 | -0.113 | -0.006 | 0.09 | -0.014 | 0.034 | -0.001 | 0.007 | 0.054 | -0.021 | -0.004 | -0.021 | -0.005 | 0.063 | -0.075 |
| PYGL (UniProt P06737) | -0.218 | 0.006 | -0.202 | 0.036 | -0.027 | -0.035 | 0.001 | -0.005 | 0.016 | 0.052 | 0.135 | 0.012 | -0.023 | 0.016 | 0.028 | 0.01 | 0.039 | 0.034 | -0.043 | -0.041 |
| PTGFRN (UniProt Q9P2B2) | -0.061 | -0.04 | 0.087 | 0.024 | 0.046 | 0.048 | 0.038 | 0.009 | 0.032 | 0.065 | -0.115 | 0.083 | 0.013 | 0.014 | -0.071 | -0.055 | 0.021 | -0.006 | -0.007 | -0.104 |
| PECAM1 (UniProt P16284) | -0.075 | -0.011 | 0.087 | 0.097 | 0.031 | 0 | -0.019 | -0.013 | 0.015 | 0.022 | 0.005 | 0.092 | 0.034 | 0.053 | -0.13 | -0.057 | 0.033 | -0.039 | -0.064 | -0.023 |
| PRKAR2B (UniProt P31323) | -0.022 | 0.133 | 0.012 | -1.23 (active) | -0.078 | -0.16 | 0.022 | -0.07 | -0.103 | 0.189 | -0.964 (active) | -0.152 | -0.223 | 0.016 | 0.027 | 0.112 | 0.078 | 0.008 | -0.003 | -0.013 |
| POLR2G (UniProt P62487) | -0.048 | -0.038 | 0.012 | 0.188 | 0.054 | 0.202 | 0.009 | 0.002 | 0 | 0.065 | 0.061 | 0.153 | -0.008 | 0.003 | -0.034 | -0.148 | -0.009 | 0.004 | 0.009 | -0.037 |
| PPP1R35 (UniProt Q8TAP8) | -0.039 | 0.058 | 0.008 | -0.031 | -0.04 | -0.095 | -0.024 | -0.042 | -0.022 | 0.065 | 0.054 | -0.004 | -0.037 | -0.002 | -0.06 | -0.089 | -0.058 | 0.003 | 0.002 | -0.001 |
| PJA2 (UniProt O43164) | -0.121 | -0.072 | 0.023 | -0.021 | 0.036 | -0.04 | -0.06 | 0.008 | 0.071 | 0.018 | -0.006 | -0.047 | -0.049 | 0.029 | 0.004 | -0.001 | -0.005 | 0.026 | -0.059 | -0.075 |
